In PubChem BioAssay AID2289 (National Center for Advancing Translational Sciences (NCATS), 2010):
In all, about 340,000 compounds went through this assay and about 3,300 (0.97%) were called active. About 9% were inconclusive and are not listed. Calls follow the shape of the dose curve; as a rule, active = well fitted inhibition curve with a large enough effect; inconclusive = small, poorly fitted or top-dose-only effect, or effect the other way; inactive = flat fitted curve, though single readings scatter. Some of the results follow.

assay: qHTS Assay for Modulators of miRNAs and/or Inhibitors of miR-21; conditions: HeLa miR-21-FLuc reporter, luciferase luminescence, 48 h; actives lower the signal; also: nearly all actives have a fitted effect of over 55% in size
Method in brief: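 HeLa cells endogenously expressing miR-21, stably carrying CMV-driven firefly luciferase with a downstream miR-21 binding site, 2000 cells/well. Titrations up to approximately 40 uM, 48 hours; luciferase luminescence read.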
Potency is read from the fitted curve at half-maximal effect.

Potency, active:
COc1ccc(NC(=O)CSCc2ccccc2C)cc1 7.36 µM
S=C(NNC(=S)Nc1ccccc1)Nc1ccccc1 6.56 µM
Cc1ccccc1NC(=O)c1ccc2ccccc2c1 5.21 µM
C/C(=N\NC(=O)c1ccccc1)c1ccc(N2CCCCC2)cc1 6.56 µM
Cc1ccc(NC(=S)NNC(=O)c2nn(C)c(C)c2Cl)cc1 5.85 µM
CCOCCn1c(N2CCN(c3ccccc3)CC2)nc2c1c(=O)[nH]c(=O)n2C 6.56 µM
CCCCN1CCc2c([nH]c3ccc(C)cc23)C1=O 0.826 µM
O=C(Nc1nc2c(F)cc(F)cc2s1)c1ccc2c(c1)OCCO2 0.0826 µM
COc1ccc(/C=N/Nc2nncc3ccccc23)c(OC)c1 5.85 µM
COc1ccc2c(c1)O[C@H](c1ccc3c(c1)OCO3)[C@@H](O)C2=O 11.7 µM
COc1ccc(NC(=S)NC(=O)c2ccc(Br)o2)cc1 3.29 µM
CCCNC(=O)/C=C/c1ccc(C(C)C)cc1 16.5 µM
Cc1ccc(-c2nc3cnccn3c2Nc2ccccc2)o1 16.5 µM
CSc1ccccc1OCc1cc(C(=O)N(C)Cc2ccncn2)no1 8.26 µM
O=C(O)c1cc(N/N=C/c2ccc(-c3ccc(F)cc3)o2)ccc1Cl 16.5 µM
CCC(=O)Nc1ccc2c(c1)ncn2-c1ccc(C)cc1 5.21 µM
N/C(=N\OC(=O)c1ccc2ccccc2c1)c1ccncc1 0.585 µM
O=C(CSc1ccc(F)cc1)Nc1ccc(C2SCCS2)cc1 11.7 µM
Cc1cc(C=C2C(=O)c3ccccc3C2=O)c(C)n1-c1cccc(C(=O)O)c1 11.7 µM
O=C(NCCc1cccs1)c1ccc(Cl)c(Cl)c1 2.07 µM
O=C(Nc1ccc(N2CCOCC2)cc1)c1nc2ccccc2s1 0.0826 µM
CCOc1cccc2c1OC1(CCCCC1)N1N=C(c3cccnc3)CC21 (stereo not drawn) 16.5 µM
Cn1nc(NC(=O)C(F)(F)F)c2ncc(-c3ccc(Cl)cc3)nc21 9.27 µM
CNc1ccccc1C(=O)OCC(=O)c1ccccc1 16.5 µM
O=C(CSc1ccccc1)N1CCc2ccccc21 3.29 µM
O=C1CN(c2nc(-c3cccs3)nc3sc4c(c23)CCCC4)CCN1 10.4 µM
O=C(Nc1ccc2oc(-c3ccccc3Cl)nc2c1)c1ncn[nH]1 0.927 µM
CC(C)Nc1oc(-c2cccc3ccccc23)nc1C#N 13.1 µM
CC(C)(C)C(=O)Nc1ccc(-c2nc3ccc(NC(=O)C(C)(C)C)cc3[nH]2)cc1 0.414 µM
O=C(CNC(=O)c1ccco1)Nc1ccc(Br)cc1 11.7 µM
CC(C)n1cc(/C=N/Nc2ccc(Cl)c(C(=O)O)c2)c2ccccc21 3.29 µM
Cc1cc(C)n2ncc(/C(N)=N/OC(=O)c3ccccc3F)c2n1 1.85 µM
COCCCNc1oc(/C=C/c2ccccc2)nc1C#N 0.464 µM
C/C(=N/NC(=O)c1ccccc1)C(=O)O 2.93 µM
C=C(C)C1CC=C(C)/C(=N/NC(=O)c2ccoc2C)C1 (stereo not drawn) 4.65 µM
C(=N\N=C\c1cccs1)/c1cccs1 5.21 µM
Cc1ccccc1NC(=O)c1ccc2[nH]c(C)c(C)c2c1 1.31 µM
CCc1ccc(CNc2ccc3c(c2)ncn3CC)cc1 5.21 µM
O=C1/C(=C/c2ccco2)CCc2ccccc21 18.5 µM
CCn1cnc2cc(NCc3ccc(C)cc3)ccc21 5.21 µM
CCCc1cc(=O)n2[nH]c(-c3ccccc3)cc2n1 4.14 µM
O=C(O)c1ccc(/C=C/c2ccc3cccc(O)c3n2)cc1 4.14 µM
Cc1c(C(=O)OC2CCC(C)CC2)[nH]c2c1C(=O)CCC2 (stereo not drawn) 0.464 µM
COc1cc(Cl)ccc1OCc1cc(C(=O)N(C)CC2CCCCO2)no1 (stereo not drawn) 10.4 µM
Cc1cc(C=C2C(=O)c3ccccc3C2=O)c(C)n1C 18.5 µM
Cc1cccc(-n2cnc3cc(C(=O)N4CCCCC4)ccc32)c1 9.27 µM
COc1ccc(NC(=O)c2ccc(C)cc2)c(OC)c1 5.85 µM
CNC(=O)/C(C#N)=C/c1ccc(-c2ccc(OC)cc2[N+](=O)[O-])o1 18.5 µM
O=C(Nc1ccccc1Cl)c1ccc(-c2ccccn2)s1 0.826 µM
CCOC(=O)c1cc2c(nc1N)CC(C)(CC)OC2 (stereo not drawn) 7.36 µM
C/C(=N\Nc1ccc(Cl)c(C(=O)O)c1)c1ccccn1 16.5 µM
Cc1ccc(O)c(-n2nc3ccccc3n2)c1 11.7 µM
O=C(NCc1csc(-c2cccs2)n1)C1CCCCC1 5.21 µM
C/C(=N\Nc1ccc([N+](=O)[O-])cc1)c1ccco1 3.69 µM
COc1ccc(N/C=C/C(=O)c2ccc(Cl)cc2)cc1 1.04 µM
O=C(Nc1cc2c(cc1Br)OCCCO2)c1ccccc1 2.33 µM
O=C(/C=C/c1ccc(F)cc1)NCCC1=CCCCC1 7.36 µM
O=C(Nc1ccc2c(c1)ncn2-c1ccccc1)c1ccco1 2.33 µM
CN(C)C(=O)c1ccc(-c2cc(C(F)(F)F)nn2C)s1 6.56 µM
N#Cc1ccccc1OCc1nnc(-c2ccccc2Br)o1 1.31 µM
Cc1ccccc1CSc1ccc(-c2ccc3c(c2)OCO3)nn1 14.7 µM
Cc1cc2sc3nc(=O)n(-c4ccccc4)c(=O)n3c2cc1C 4.14 µM
COc1ccc(NC(=O)c2noc3c2CCCC3)cc1Cl 0.369 µM
Cc1nn(-c2cccc([N+](=O)[O-])c2)c(N)c1-c1ccccc1 4.14 µM
CCCCOc1ccc(-c2csc(N)n2)cc1[N+](=O)[O-] 1.47 µM
COc1ccc(OCCN2C(=O)c3cccc(N)c3C2=O)cc1 14.7 µM
O=C(/C=C/c1ccc2c(c1)OCCCO2)c1ccccc1O 2.07 µM
CN(C)c1ccc(CNc2nc(-c3ccco3)nn2S(C)(=O)=O)cc1 7.36 µM
Cc1ccc(/C(N)=N/OC(=O)c2ccc3c(c2)OCO3)cc1 0.464 µM
c1csc(CSc2nnc3sc4ccccc4n23)c1 8.26 µM
COc1ccc(-c2nc3ccc(NS(C)(=O)=O)cc3o2)cc1 1.17 µM
COc1ccc(NC(=S)N2CCC(c3ccccc3)C2)cc1 (stereo not drawn) 1.65 µM
CC(O)c1ccc(OCCN(C)c2ccccn2)cc1 (stereo not drawn) 16.5 µM
O=S(=O)(Nc1cccc(-c2ccc(N3CCCCCC3)nn2)c1)c1cccc(F)c1 9.27 µM
Cc1ccc(N=c2sc(C)c(C)n2C)cc1 11.7 µM
Cc1cc(C(=O)COC(=O)c2ccc(O)cc2)c(C)n1Cc1ccco1 1.85 µM
Cc1ccc(-c2noc(-c3ccccc3F)n2)cc1 1.47 µM
CC(C)c1ccc(NC(=O)COc2ccc(F)cc2C(=O)c2cnn(-c3ccccc3)c2)cc1 2.93 µM
CCn1c(SCC(=O)O)nnc1-c1ccccc1OC 3.29 µM
CNc1ccccc(-c2ccc3cc4c(cc3n2)OCO4)c1=O 2.61 µM
Cn1c(CSc2nc3ccccc3s2)nc2ccccc21 4.14 µM
Cc1nc2c(-c3ccccc3)cnn2c(N2CCOCC2)c1C 2.33 µM
Nc1c(Cl)cc2c(c1Oc1ccccc1)C(=O)c1ccccc1C2=O 4.14 µM
Cc1occc1C(=O)N/N=C/c1ccc(Br)s1 6.56 µM
C/C(=N\NC(=O)c1sccc1C)c1ccncc1 2.93 µM
Cc1nc(-c2ccccc2)sc1-c1nnc(C2CC2)o1 4.65 µM
COc1ccc(NC(=O)CSc2nc(SC)ns2)c(OC)c1 2.07 µM
CCCCOC(=O)Oc1ccc2c(=O)c(Oc3cccc(C)c3)coc2c1 18.5 µM
O=C1CCC(=O)N1c1ccc(-c2nc3ccccc3s2)cc1 0.521 µM
COc1ccc(C(=O)NC(=S)Nc2ccccc2F)cc1 1.04 µM
Cc1ccc2oc(C(=O)Nc3nonc3C)c(C)c2c1 4.65 µM
Cc1nc2ccccc2nc(C)c1=NOCc1ccc(C#N)cc1 11.7 µM
C=C(C)CNC(=O)CCc1nnc(Cc2cccc(C(F)(F)F)c2)o1 11.7 µM
COc1ccc(C2=NN(C(=O)c3ccccc3C(=O)O)C(c3ccccc3O)C2)cc1 (stereo not drawn) 5.85 µM
CCn1nccc1C(=O)Nc1ccc(Cl)c(Cl)c1 8.26 µM
CNc1nn(-c2cccc(Cl)c2)nc1N 4.47 µM
CCc1nonc1NC(=O)c1oc2cc(C)c(C)cc2c1C 5.85 µM
Cc1ccnc(NC(=O)c2cc3ccccc3oc2=O)c1 0.414 µM
COc1n[nH]c(C(=O)Nc2nc3ccccc3s2)c1[N+](=O)[O-] 6.56 µM
Cc1cc(C)cc(Nc2ccc(C(=O)O)cc2N)c1 18.5 µM
CCCCCCSc1nc(N)c2c3c(sc2n1)CCCC3C (stereo not drawn) 14.7 µM
Cc1ccc(OCC(=O)Nc2cccc(C(=O)OCc3cc(=O)n4nc(C)sc4n3)c2)cc1 0.736 µM
COc1cc2sc(NC(=O)c3ccco3)nc2cc1Cl 0.585 µM
COc1ccc(C(=O)Nc2ccc(N3CCCC3)cc2)cc1OC 4.65 µM
O=C(Nc1ccc(-c2nc3cc(Cl)ccc3o2)cc1)C1CCCO1 (stereo not drawn) 0.656 µM
Oc1c(C2=NCCNC(C(F)(F)F)=C2)ccc2ccccc12 2.07 µM
CN(c1cc(=O)n2ccccc2n1)C1CCCCC1 13.1 µM
COc1cc(Cl)c(C)cc1NC(=O)c1cccc(OC)c1OC 5.21 µM
